Screens: PubChem, National Center for Advancing Translational Sciences (NCATS)
G9a block: blocks human histone lysine methyltransferase G9a; Q96KQ7; G9a H3K9 monomethylation, AlphaScreen, 2 h; Potency, µM (doses to about 102 µM), actives largely listed as inhibitors; hit rate 8.8% among 350,000; further: nearly all actives have a fitted effect of over 75% in size
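G9a (20 nM) was preincubated 15 min with compound, then reacted 2 h at room temperature with 500 nM biotin-H3K9 peptide and 20 µM SAM. Monomethyl-H3K9 detected by AlphaScreen using anti-H3K9me1 antibody.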
BAZ2B inh: BAZ2B (human) inhibition | AlphaScreen BAZ2B-H3K14Ac peptide displacement | Potency, µM (highest dose often 114 µM), usual class: inhibitors | hit rate 4.4% among 360,000 | AID 504333; further: nearly all actives have a fitted effect of over 60% in size
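Compounds, titrated to a top concentration of 110 uM, were incubated 30 min at room temperature with preformed BAZ2B/acetyl-K14 H3 peptide complex (50 nM each). Proximity signal was measured by AlphaScreen after 20 min with beads.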
HP1b chromo inh: inhibitors of HP1-beta chromodomain binding to methylated histone tails | P83916 | AlphaScreen HP1-beta / biotin-H3K9me3 peptide binding | Potency, µM (doses to about 114 µM), actives largely listed as inhibitors | hit rate 0.56% among 390,000 | AID 540317; further: nearly all actives have a fitted effect of over 70% in size
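Compound inhibition of the preformed complex between 50 nM HP1-beta and 50 nM biotinylated H3K9me3 peptide was read by AlphaScreen. Buffer was PBS pH 7.4 with 0.01% Tween-20. Incubations ran 30 min at room temperature, with 10 ug/mL donor/acceptor beads.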
L3MBTL1 inh: blocks human L3MBTL1; Q9Y468; AlphaScreen L3MBTL1–H3K9me1 peptide binding; Potency, µM (doses to about 57.1 µM), most hits filed as inhibitors; hit rate 0.66% among 230,000; AID 485360; further: nearly all actives have a fitted effect of over 60% in size
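Displacement of a biotinylated histone H3(1-15) peptide monomethylated at Lys9 (75 nM) from L3MBTL1 (50 nM) was measured by AlphaScreen after a 30 min room-temperature compound incubation; cefsulodin titration served as intraplate control.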
JMJD2A Tudor inh: JMJD2A Tudor domain (human) inhibition | O75164 | AlphaScreen JMJD2A-Tudor / H3K4me3 peptide binding | Potency, µM (titrated, usually from 114 µM), actives largely listed as inhibitors | hit rate 4.4% among 390,000 | AID 504339; further: nearly all actives have a fitted effect of over 50% in size
Target sequence (O75164 whole entry, looked up, the tested form may be a part): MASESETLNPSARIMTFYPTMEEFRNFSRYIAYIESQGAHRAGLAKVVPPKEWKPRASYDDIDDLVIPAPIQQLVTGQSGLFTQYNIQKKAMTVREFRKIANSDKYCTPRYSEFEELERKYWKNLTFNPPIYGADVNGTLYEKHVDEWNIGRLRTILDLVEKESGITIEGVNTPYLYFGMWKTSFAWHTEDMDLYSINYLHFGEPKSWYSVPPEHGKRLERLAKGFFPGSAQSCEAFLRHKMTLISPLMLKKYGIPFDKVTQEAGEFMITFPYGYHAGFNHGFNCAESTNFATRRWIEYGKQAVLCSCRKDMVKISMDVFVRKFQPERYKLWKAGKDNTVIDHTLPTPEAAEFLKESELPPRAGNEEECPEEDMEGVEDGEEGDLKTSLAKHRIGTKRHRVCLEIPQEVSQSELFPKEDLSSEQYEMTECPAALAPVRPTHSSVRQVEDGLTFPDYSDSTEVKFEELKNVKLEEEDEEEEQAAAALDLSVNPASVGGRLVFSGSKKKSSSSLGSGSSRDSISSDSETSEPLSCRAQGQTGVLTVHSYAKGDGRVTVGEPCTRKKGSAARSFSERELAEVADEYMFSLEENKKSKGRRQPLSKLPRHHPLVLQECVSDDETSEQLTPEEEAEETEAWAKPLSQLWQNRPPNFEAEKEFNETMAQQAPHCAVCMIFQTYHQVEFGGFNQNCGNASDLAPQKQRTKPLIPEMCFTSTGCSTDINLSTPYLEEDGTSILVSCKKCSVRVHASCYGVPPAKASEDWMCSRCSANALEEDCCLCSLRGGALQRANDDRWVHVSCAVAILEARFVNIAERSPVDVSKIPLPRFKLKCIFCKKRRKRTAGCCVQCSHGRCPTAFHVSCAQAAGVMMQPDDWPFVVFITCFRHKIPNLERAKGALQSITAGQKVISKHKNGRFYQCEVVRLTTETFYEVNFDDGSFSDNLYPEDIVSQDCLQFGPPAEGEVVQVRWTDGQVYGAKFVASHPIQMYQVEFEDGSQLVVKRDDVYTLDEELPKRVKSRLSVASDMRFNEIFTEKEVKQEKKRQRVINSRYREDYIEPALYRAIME
PI5P4K alpha inh: inhibitors of human PI5P4K alpha | P48426 | PI5P4Kalpha enzyme, ADP-Glo luminescence, 60 min; hits give low values | max response, % | hit rate 1.2% among 330,000 | AID 652105; active means max response of -50% or lower; inconclusive means between -30% and -50%; inactive means -30% or higher; further: value at the top dose of about 77 µM
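ADP-Glo luminescence end-point read after a 60 min room-temperature kinase reaction of PI5P4Kalpha plus substrate, initiated with ATP at 5 microM final. Buffer: 0.038 M HEPES pH 7.4, EGTA, 0.1% CHAPS, 5% DMSO.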
Hits are given with their value; [ ] = remark or other dose. Sampled rows, rich in hits. Any-hit rate of the full collection: about 11%. Unless noted, the call rests on the fitted dose curve; in most records, active means well fitted inhibition curve with a large enough effect; inconclusive means small, poorly fitted or top-dose-only effect; inactive means no such curve, though single readings can be large or run the other way.

Results for COc1ccc(CCNCC(=O)Nc2ccc(OC(F)F)cc2)cc1 ?
G9a block: inactive; BAZ2B inh: inactive; HP1b chromo inh: inactive; JMJD2A Tudor inh: inactive; PI5P4K alpha inh: inactive

What do the screens show for `COc1cc(/C=C(\C#N)C(=O)c2c(C)[nH]c3ccccc23)cc(OC)c1OC`?
G9a block: 45µM; BAZ2B inh: inactive; HP1b chromo inh: inconclusive; L3MBTL1 inh: inactive; JMJD2A Tudor inh: 28µM; PI5P4K alpha inh: inactive

Results for COc1cc(Cl)c(C)cc1NC(=O)Cn1ncc2c(=O)oc3ccccc3c21 ?
G9a block: inconclusive; HP1b chromo inh: inactive; JMJD2A Tudor inh: inactive

Results for Cc1ccc(N2CC(NC(=O)c3cccc(Cl)c3)CC2=O)cc1C (centres undefined) ?
G9a block: inactive; BAZ2B inh: inactive; HP1b chromo inh: inactive; JMJD2A Tudor inh: inactive

Results for O=C(Nc1cccc(Cl)c1)N1CC2CCCN2c2ccccc21 (centres undefined) ?
G9a block: 2.2µM; BAZ2B inh: 18µM; HP1b chromo inh: inconclusive; JMJD2A Tudor inh: 14µM

What do the screens show for `O=C(Nc1ccccc1)c1ccc(N2CCN(c3ccccn3)CC2)c(S(=O)(=O)N2CCOCC2)c1`?
G9a block: inactive; BAZ2B inh: inactive; HP1b chromo inh: inactive; JMJD2A Tudor inh: inactive; PI5P4K alpha inh: inactive

What do the screens show for `O=c1cc(O)cc(/C=C/c2ccc(O)c(O)c2)o1`?
G9a block: 3.98µM

What do the screens show for `CC1CCN(CCCn2c(=S)[nH]c3ccccc3c2=O)CC1`?
G9a block: inactive[2.33 µM]; BAZ2B inh: inconclusive; HP1b chromo inh: inactive; JMJD2A Tudor inh: inactive; PI5P4K alpha inh: inactive

What do the screens show for `CCOc1ccc(C(=S)N2CCOCC2)cc1OCC`?
G9a block: 31.6µM; BAZ2B inh: inactive; HP1b chromo inh: inactive; JMJD2A Tudor inh: inactive

How did O=C(CSc1nc(NS(=O)(=O)c2ccccc2)cc(=O)[nH]1)Nc1ccc(Cl)cc1 do in these assays?
G9a block: 70.8µM; BAZ2B inh: 79.4µM; HP1b chromo inh: inactive; L3MBTL1 inh: inconclusive; JMJD2A Tudor inh: inactive; PI5P4K alpha inh: inconclusive

How did Cn1c(C(=O)NCCCN2CCN(c3ccccc3F)CC2)cc2c(=O)n(C)c3ccccc3c21 do in these assays?
G9a block: 50µM; BAZ2B inh: inactive; HP1b chromo inh: inactive; JMJD2A Tudor inh: inconclusive; PI5P4K alpha inh: inactive

Results for COc1ccc(Cn2c(SCc3ccc(C(=O)NCc4ccccc4F)cc3)nc3cccnc32)cc1 ?
G9a block: inactive; BAZ2B inh: inactive; HP1b chromo inh: inactive; JMJD2A Tudor inh: inactive

What do the screens show for `C#CCOCCOCCOCCNc1nc(N2CCN(C(=O)Cn3cc(CCCN=C(N)N)nn3)CC2)nc(N2CCN(C(=O)[C@H]([C@@H](C)CC)n3cc(CCCCN)nn3)CC2)n1`?
G9a block: inconclusive; BAZ2B inh: inactive; HP1b chromo inh: inactive; L3MBTL1 inh: inactive; JMJD2A Tudor inh: inactive; PI5P4K alpha inh: inactive

What do the screens show for `CCOc1ccc(N2C(=O)CC(NCCc3ccc(S(N)(=O)=O)cc3)C2=O)cc1` (centres undefined)?
G9a block: 25µM; BAZ2B inh: inactive; HP1b chromo inh: inactive; L3MBTL1 inh: inactive; JMJD2A Tudor inh: inactive; PI5P4K alpha inh: inactive

How did Cn1nnnc1Sc1ncnc2scc(-c3ccccc3F)c12 do in these assays?
JMJD2A Tudor inh: inactive

Results for CCOc1ccc(Nc2nn(-c3ccc(OC(F)(F)F)cc3)nc2C(C)=O)cc1 ?
G9a block: inactive; BAZ2B inh: inactive; HP1b chromo inh: inactive; JMJD2A Tudor inh: inactive

Results for CCCCc1nn2c(=O)cc(COC(=O)c3ccccc3NC(=O)c3cccc(C)c3)nc2s1 ?
G9a block: inactive; BAZ2B inh: inactive; HP1b chromo inh: inactive; JMJD2A Tudor inh: inactive

How did COc1cc(NC(=O)c2ccccc2F)c(OC)cc1NC(=O)CN1CCOCC1 do in these assays?
G9a block: 44.7µM; BAZ2B inh: inactive; HP1b chromo inh: inactive; L3MBTL1 inh: inactive; JMJD2A Tudor inh: inactive; PI5P4K alpha inh: inactive

Results for O=C(Nc1cccc(F)c1)c1oc2ccccc2c1NC(=O)C12CC3CC(CC(C3)C1)C2 ?
G9a block: inactive; BAZ2B inh: inactive; HP1b chromo inh: inactive; JMJD2A Tudor inh: inactive

How did O=C(O)c1ccc(-c2cccc([N+](=O)[O-])c2)o1 do in these assays?
G9a block: inactive; BAZ2B inh: inconclusive; HP1b chromo inh: inactive; L3MBTL1 inh: inactive; JMJD2A Tudor inh: inactive[11.4 µM]; PI5P4K alpha inh: inactive

Results for CCc1nnc(NS(=O)(=O)c2ccc(NC(=O)/C=C/c3ccc(F)cc3)cc2)s1 ?
G9a block: 56µM; BAZ2B inh: inactive; HP1b chromo inh: inactive; L3MBTL1 inh: inactive; JMJD2A Tudor inh: inactive; PI5P4K alpha inh: inactive

How did Cc1ccc(C(C(=O)Nc2ccc3c(c2)OCO3)N(C)C(=O)Cc2c[nH]c3ccccc23)cc1 (centres undefined) do in these assays?
G9a block: 39.8µM; BAZ2B inh: inconclusive; HP1b chromo inh: inactive; L3MBTL1 inh: inactive; JMJD2A Tudor inh: inconclusive; PI5P4K alpha inh: inactive

What do the screens show for `COc1ccc(-n2c(CNC(=O)c3cc(OC)c(OC)c(OC)c3)n[nH]c2=S)cc1`?
G9a block: 8.9µM; BAZ2B inh: inconclusive; HP1b chromo inh: inactive; L3MBTL1 inh: inactive; JMJD2A Tudor inh: 7.1µM

How did Cc1ccc(S(=O)(=O)/C(C#N)=C/c2c(N3CCN(C)CC3)nc3c(C)cccn3c2=O)cc1 do in these assays?
G9a block: 45µM; BAZ2B inh: inconclusive; HP1b chromo inh: inactive; L3MBTL1 inh: inactive; JMJD2A Tudor inh: inconclusive; PI5P4K alpha inh: inactive

How did CCOC(=O)/C=C/C(=O)N1CCc2ccccc21 do in these assays?
G9a block: inactive[0.501 µM]; BAZ2B inh: inconclusive; HP1b chromo inh: inactive; L3MBTL1 inh: inactive; JMJD2A Tudor inh: inactive; PI5P4K alpha inh: inactive

What do the screens show for `Cc1ccc(NC(=O)c2csc(-c3ccccc3)c2C)cc1`?
G9a block: inactive; BAZ2B inh: inactive; HP1b chromo inh: inactive; L3MBTL1 inh: inactive; JMJD2A Tudor inh: inactive; PI5P4K alpha inh: inactive

How did CS(=O)(=O)c1ccc(C(=O)OCC(=O)Nc2ccc(OC(F)(F)F)cc2)cc1[N+](=O)[O-] do in these assays?
HP1b chromo inh: inactive; JMJD2A Tudor inh: inactive

What do the screens show for `CCOC(=O)c1cccc(NC(=O)CCc2c(C)nn(-c3ccc(N4CCCCC4)nn3)c2C)c1`?
G9a block: inactive; BAZ2B inh: inconclusive; HP1b chromo inh: inactive; JMJD2A Tudor inh: inconclusive

How did COc1ccc(CN2CCN(c3ccccc3OC)CC2)cc1OC do in these assays?
BAZ2B inh: 50µM; HP1b chromo inh: inconclusive; L3MBTL1 inh: inactive; JMJD2A Tudor inh: 22µM; PI5P4K alpha inh: inactive

What do the screens show for `N#Cc1c(-c2ccccc2)cc(-c2ccccc2)nc1SCC(O)CS(=O)(=O)Cc1ccccc1` (centres undefined)?
G9a block: 4.47µM; BAZ2B inh: inactive; HP1b chromo inh: inactive; JMJD2A Tudor inh: inactive

Results for O=C(Nc1ccc(Br)c2cccnc12)c1cccc2ccccc12 ?
G9a block: inactive; BAZ2B inh: inactive; HP1b chromo inh: inactive; JMJD2A Tudor inh: inactive
